Reference: PubChem BioAssay (EPA / NIEHS)
Inconclusive results are not listed. Some structures have more than one record in an assay (separate samples or runs), and their calls can disagree. Calls of active or inactive are those of the source. How the source made its calls: active means hit-call score of the fitted dose curve at least 0.9, where 1 is the maximum; inconclusive means response in the unintended direction; inactive means score below 0.9.

Target: Nuclear receptor subfamily 4 group A member 2 (Homo sapiens) (UniProt P43354)
Sequence (P43354 whole entry, looked up): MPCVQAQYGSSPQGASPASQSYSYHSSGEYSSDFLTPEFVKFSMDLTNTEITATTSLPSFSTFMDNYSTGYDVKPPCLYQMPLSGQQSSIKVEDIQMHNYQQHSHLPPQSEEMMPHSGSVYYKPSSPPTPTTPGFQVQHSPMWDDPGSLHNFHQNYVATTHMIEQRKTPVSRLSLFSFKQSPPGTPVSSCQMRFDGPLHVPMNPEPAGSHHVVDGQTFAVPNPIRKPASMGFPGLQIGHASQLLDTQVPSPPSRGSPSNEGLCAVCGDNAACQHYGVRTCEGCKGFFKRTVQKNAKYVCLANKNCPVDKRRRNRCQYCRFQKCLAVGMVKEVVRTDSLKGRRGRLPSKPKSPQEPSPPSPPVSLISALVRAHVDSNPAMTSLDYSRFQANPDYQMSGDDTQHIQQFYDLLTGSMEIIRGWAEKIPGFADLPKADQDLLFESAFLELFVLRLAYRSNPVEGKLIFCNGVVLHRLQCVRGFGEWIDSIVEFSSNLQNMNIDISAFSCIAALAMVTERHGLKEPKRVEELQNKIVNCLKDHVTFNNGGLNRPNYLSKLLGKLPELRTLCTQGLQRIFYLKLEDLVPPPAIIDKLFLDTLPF
Assay: ATG_NURR1_TRANS: Attagene TRANS-FACTORIAL HepG2 Assay for human Nuclear Receptor Related Protein 1 (NURR1) (AID 2282985)
Conditions: HepG2 Attagene TRANS reporter, mRNA readout
Experimental: ATG_TRANS is a cell-based, multiplexed-readout assay that uses HepG2, a human liver cell line, with measurements taken at 24 hours after chemical dosing in a 24-well plate.ATG_NURR1_TRANS is one of 30 assay component(s) measured or calculated from the ATG_TRANS assay. It is designed to make measurements of mRNA induction, a form of inducible reporter, as detected with fluorescence intensity signals by Reverse transcription polymerase chain reaction (RT-PCR) and Capillary electrophoresis technology.Data from the assay component ATG_NURR1_TRANS was analyzed into 1 assay endpoint. This assay endpoint, ATG_NURR1_TRANS, was analyzed in the positive analysis fitting direction relative to DMSO as the negative control and baseline of activity. Using a type of inducible reporter, measures of mRNA for gain-of-signal activity can be used to understand the reporter gene at the transcription factor-level as they relate to the gene NR4A2. Furthermore, this assay endpoint can be referred to as a primary readout, because this assay has produced multiple assay endpoints where this one serves a reporter gene function. To generalize the intended target to other relatable targets, this assay endpoint is annotated to the nuclear receptor intended target family, where the subfamily is orphan.
Human liver HepG2 cells are transiently transfected with multiple reporter transcription units (MRTUs) in 6-well plates using FuGene 6 reagent (Roche; 3 ml FuGene/1 mg DNA). The MRTU constructs are regulated by a cis-regulating element (promoter). […] A major difference between the CIS and TRANS system is that in CIS activities of endogenous TFs are measured, whereas the TRANS assay evaluates changes in activities of exogenous, chimeric NR-Gal4 proteins. […] At the end of 24 hour incubation, total RNA was isolated using TriZol reagent (Invitrogen). The isolated RNA is then reverse-transcribed using oligo(dT) primer and Mo-MLV reverse transcriptase (Invitrogen) with DNAse I (Ambion) treatment for 30 min. The one-tenth of the produced cDNA was amplified by PCR using Taq DNA polymerase (Invitrogen) and two reporter sequence-specific primers. The PCR products were fluorescently labeled by primer extension with 6-arboxyfluorescein (6-FAM) 5'-labeled reporter sequence-specific primer (2 min at 95 C, 20 s at 68 C and 10 min at 72 C) and these products were digested with 5U of HpaI (New England Biolabs) for 2h at 37 C. The fragments were purified using Qiaquick PCR columns (Qiagen), analyzed on an ABI 3130xL genetic analyzer (Applied Biosystems) with peak positions identified by using a set of X-rhodamine (ROX)-labeled MapMarker1000 molecular weight standards (BioVentures). The raw capillary electrophoresis data was processed using Attagraph software (Attagene).

outcome, inactive:
CCO[Si](CCCNC(N)=O)(OCC)OCC, CCCCCCCCN(C)CCCCCCCC, Cc1ccc2oc(CN(Cc3ccccc3)C(=O)Nc3c(F)cc(F)cc3F)c(-c3ccc(Cl)cc3)c2c1, COCC(C)OCC(C)OCC(C)O (stereo not given), O=C(Nc1ccc(Cl)cc1)Nc1ccc(Cl)c(Cl)c1, C[C@]12CC[C@@H]3c4ccc(O)cc4CC[C@H]3[C@@H]1CCC2=O, CCCCCCCCCCCO, Cc1ccc(C(C)C)cc1, O=c1c(-c2ccc(O)cc2)coc2cc(O)cc(O)c12, O=C1c2ccccc2C(=O)N1CCc1noc(-c2ccc(CN3CCCCCC3)s2)n1, O=C1CCC(C2CCCCC2)CC1, CC(O)CC(C)(C)O (stereo not given), CCCCOC(=O)c1ccc(O)cc1, CC/C(=C(/CC)c1ccc(O)cc1)c1ccc(O)cc1, CCN(Cc1cccc(S(=O)(=O)O)c1)c1ccc(C(=C2C=CC(=[N+](CC)Cc3cccc(S(=O)(=O)O)c3)C=C2)c2ccccc2S(=O)(=O)[O-])cc1, CCCOC(=O)c1cc(O)c(O)c(O)c1, CC(C)(c1cc(Br)c(O)c(Br)c1)c1cc(Br)c(O)c(Br)c1, CCCCCCCCCC(=O)O, Cc1cc2c(cc1C(F)(F)F)N(C(=O)Nc1ccc(Oc3cccnc3C)nc1)CC2, CC[C@H](NC(=O)c1cc(F)ccc1NS(=O)(=O)c1cccc2cccnc12)c1ccccc1, O=CCCCC=O, CN1C(=O)CC[C@H]1c1cccnc1, CCCCCCCCOc1ccc(C(=O)c2ccccc2)c(O)c1, CN1C(=O)N(c2ccccc2Br)Cc2cnc(Nc3ccc4c(c3)OCC(CO)O4)nc21 (stereo not given), CC(C)(O)c1ccc(CNC(=O)c2cccnc2Oc2ccc3nonc3c2)cc1, CN(C)C(=O)C1(N2CCCCC2)CCN(CC[C@@]2(c3ccc(Cl)c(Cl)c3)CN(C(=O)c3ccccc3)CCO2)CC1, O=C(OCCCCCCOC(=O)c1ccccc1)c1ccccc1, Clc1ccccc1C(c1ccccc1)(c1ccccc1)n1ccnc1, Oc1ccccc1, Cc1cc(F)ccc1-c1cc(N2CC[C@@H](O)[C@H]2CO)ncc1N(C)C(=O)C(C)(C)c1cc(C(F)(F)F)cc(C(F)(F)F)c1, CCCCCCCC[Si](OCC)(OCC)OCC, O=C(O)c1ccccc1C(=O)OCc1ccccc1, COc1ccc2cc(S(=O)(=O)N[C@H](CC(=O)N[C@H](Cc3ccc(CN4[C@H](C)CCC[C@@H]4C)cc3)C(=O)N(C)C(C)C)c3ccc4c(c3)OCO4)ccc2c1, CC1(C)NC(=O)N(c2ccc([N+](=O)[O-])c(C(F)(F)F)c2)C1=O, Cc1cccc2ccccc12, c1ccc2n[nH]nc2c1

AC50, active:
CCCCCCCCOC(=O)c1cc(O)c(O)c(O)c1 24.2 µM, CCCCOC(=O)c1ccc(O)cc1 100 µM, CCCCCCCCCC(=O)O 104 µM, NC(=O)c1nc(-c2cccc(-c3cc(F)ccc3OCC(F)(F)C(F)(F)F)c2)n[nH]1 50.1 µM
